Data from PubChem BioAssay (Tox21).
Several values for one entry are separate records, joined by “and”; a condition that tells them apart may be missing. Identical values can stand only once. Activity calls are given as the source filed them. Unless noted, calls come from the whole dose curve; as a rule, active = well fitted curve in the direction sought with a large enough effect in the repeat runs; inconclusive = weak or mixed curves; inactive = no such curve, though single readings can be large; an effect the other way counts as inactive or inconclusive.

How the values were obtained:
[1] = qHTS assay to identify small molecule antagonists of the thyroid receptor (TR) signaling pathway - cell viability counter screen (AID 743064); note: nearly all actives have a fitted effect of over 50% in size; note: potency is the fitted concentration of half-maximal effect
Summary of the method: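 Plate GH3.TRE-Luc cells; incubate 4 h at 37 °C; add compound, then T3 to 1 nM final; incubate 23.5 h; add CellTiter-Fluor; incubate 30 min at 37 °C, 5% CO2; read fluorescence.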

[2] = qHTS assay to identify small molecule antagonists of the thyroid receptor (TR) signaling pathway (AID 743065); note: potency is the fitted concentration of half-maximal effect; nearly all actives have a fitted effect of over 55% in size
Summary of the method: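 GH3.TRE-Luc rat pituitary cells carrying two TR response elements driving luciferase were plated for 4 h, given compound plus 1 nM T3 (final), and incubated 23.5 h at 37 C. ONE-Glo luminescence measured reporter inhibition; CellTiter-Fluor fluorescence tracked cytotoxicity.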

[3] = qHTS assay to identify small molecule antagonists of the estrogen receptor alpha (ER-alpha) signaling pathway using the BG1 cell line (AID 743080; calls by dose curve;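 note: BG1 cells stimulated with 17beta-estradiol alongside compound; nearly all actives have a fitted effect of over 25% in size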; note: potency is the fitted concentration of half-maximal effect)
Summary of the method: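 After 5 days in phenol-red-free 10% charcoal-stripped FBS medium, BG1-Luc-4E2 cells were seeded, left 24 h at 37 C, co-treated with compounds and 17beta-estradiol for 21.5 h, then assayed for viability and luciferase.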

[4] = qHTS assay to identify small molecule antagonists of the estrogen receptor alpha (ER-alpha) signaling pathway using the BG1 cell line - cell viability counter screen (AID 743081);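 note: compound given together with 17beta-estradiol as the ER stimulus; nearly all actives have a fitted effect of over 45% in size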; note: potency is the fitted concentration of half-maximal effect
Aromatase (Homo sapiens) = Aromatase (Homo sapiens) (UniProt P11511); assay: qHTS assay to identify aromatase inhibitors (AID 743083); note: nearly all actives have a fitted effect of over 55% in size; note: potency is the fitted concentration of half-maximal effect
Chain of Aromatase (Homo sapiens) (P11511 whole entry, looked up): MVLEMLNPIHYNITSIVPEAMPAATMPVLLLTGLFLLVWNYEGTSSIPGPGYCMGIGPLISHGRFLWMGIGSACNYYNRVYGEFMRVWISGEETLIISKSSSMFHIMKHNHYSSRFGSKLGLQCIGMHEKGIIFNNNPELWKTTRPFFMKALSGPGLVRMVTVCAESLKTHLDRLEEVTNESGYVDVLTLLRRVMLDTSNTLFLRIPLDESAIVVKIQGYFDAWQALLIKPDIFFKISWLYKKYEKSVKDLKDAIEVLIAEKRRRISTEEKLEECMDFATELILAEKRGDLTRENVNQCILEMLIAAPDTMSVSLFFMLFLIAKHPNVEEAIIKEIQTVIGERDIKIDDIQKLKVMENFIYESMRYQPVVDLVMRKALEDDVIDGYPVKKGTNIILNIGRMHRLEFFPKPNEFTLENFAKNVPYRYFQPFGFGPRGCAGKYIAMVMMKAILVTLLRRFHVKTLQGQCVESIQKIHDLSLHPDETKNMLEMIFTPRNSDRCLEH

[5] = qHTS assay to identify aromatase inhibitors - cell viability counter screen (AID 743084);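 note: cells stimulated with testosterone during compound exposure; nearly all actives have a fitted effect of over 55% in size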; note: potency is the fitted concentration of half-maximal effect
[6] = biological target: Aryl hydrocarbon receptor (Homo sapiens) (UniProt P35869); assay: qHTS assay to identify small molecule that activate the aryl hydrocarbon receptor (AhR) signaling pathway (AID 743085); note: nearly all actives have a fitted effect of over 15% in size; note: potency is the fitted concentration of half-maximal effect;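 for activation: HG2L7.5c1 human HepG2 liver cells with stably integrated DRE-driven firefly reporter; % is set by controls: 0 for no effect and ±100 for the full control effect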
Chain of Aryl hydrocarbon receptor (Homo sapiens) (P35869 whole entry, looked up): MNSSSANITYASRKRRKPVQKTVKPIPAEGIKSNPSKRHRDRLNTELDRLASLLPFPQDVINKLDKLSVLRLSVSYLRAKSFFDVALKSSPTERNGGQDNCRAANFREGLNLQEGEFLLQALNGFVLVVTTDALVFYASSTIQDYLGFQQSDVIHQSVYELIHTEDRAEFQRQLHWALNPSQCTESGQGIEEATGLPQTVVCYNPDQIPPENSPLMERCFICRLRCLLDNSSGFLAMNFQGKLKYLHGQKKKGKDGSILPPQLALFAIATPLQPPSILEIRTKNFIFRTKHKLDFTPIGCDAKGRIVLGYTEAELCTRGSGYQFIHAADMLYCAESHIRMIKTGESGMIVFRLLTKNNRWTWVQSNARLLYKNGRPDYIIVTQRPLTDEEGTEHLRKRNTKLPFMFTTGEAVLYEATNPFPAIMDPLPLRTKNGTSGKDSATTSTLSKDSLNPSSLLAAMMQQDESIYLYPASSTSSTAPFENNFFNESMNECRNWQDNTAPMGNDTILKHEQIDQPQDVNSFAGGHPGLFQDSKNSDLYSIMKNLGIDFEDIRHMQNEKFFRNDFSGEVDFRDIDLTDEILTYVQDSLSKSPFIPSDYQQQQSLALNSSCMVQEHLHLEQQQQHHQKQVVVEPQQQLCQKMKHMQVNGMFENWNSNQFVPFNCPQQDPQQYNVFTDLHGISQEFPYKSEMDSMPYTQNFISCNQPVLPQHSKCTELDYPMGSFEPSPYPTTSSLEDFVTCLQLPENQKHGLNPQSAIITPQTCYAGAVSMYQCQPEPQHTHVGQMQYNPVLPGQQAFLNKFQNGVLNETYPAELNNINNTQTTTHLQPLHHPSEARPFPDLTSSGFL
Summary of the method: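 Steps: seed HepG2-AhR-luc cells; allow 5 h at 37C; pin-transfer test compound or vehicle; incubate 24 h at 37C; add viability dye (30 min, 37C) and read fluorescence; add luciferase substrate (30 min, RT) and read luminescence.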

[7] = qHTS assay to identify small molecule that activate the aryl hydrocarbon receptor (AhR) signaling pathway - cell viability counter screen (AID 743086); note: nearly all actives have a fitted effect of over 45% in size; note: potency is the fitted concentration of half-maximal effect
Summary of the method: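 HepG2-AhR-luc (HG2L7.5c1) cells, 4000/well, were preincubated 5 h at 37C, exposed to compound in qHTS format for 24 hr at 37C, then given CellTiter-Fluor for 30 min; viability was read as fluorescence in the reporter wells.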

[8] = qHTS assay for small molecule activators of the heat shock response signaling pathway - cell viability counter screen (AID 743209); note: nearly all actives have a fitted effect of over 50% in size; note: potency is the fitted concentration of half-maximal effect
Summary of the method: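 Compounds dissolved in DMSO were added to overnight-plated HSE-bla HeLa cells and left 5 h at 37 C. Cell viability was quantified by luminescence using CellTiter-Glo.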

[9] = qHTS assay to identify small molecule antagonists of the estrogen receptor alpha (ER-alpha) signaling pathway - cell viability counter screen (AID 743074; calls by dose curve;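 note: HEK293 cells carrying ER-alpha-UAS-bla reporter stimulated with 17beta-estradiol; nearly all actives have a fitted effect of over 45% in size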; note: potency is the fitted concentration of half-maximal effect)
[10] = qHTS assay to identify small molecule antagonists of the peroxisome proliferator-activated receptor gamma (PPARg) signaling pathway - cell viability counter screen (AID 743194); note: nearly all actives have a fitted effect of over 55% in size; note: potency is the fitted concentration of half-maximal effect
Summary of the method: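 PPARg-UAS-bla HEK293H cells were plated, rested 5 h at 37 C, then treated with compounds plus rosiglitazone (50 nM final) for 17 h at 37 C; viability was then read by CellTiter-Glo luminescence after 30 min at room temperature.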

[11] = qHTS assay for small molecule agonists of the antioxidant response element (ARE) signaling pathway - cell viability counter screen (AID 743203; calls by dose curve; note: nearly all actives have a fitted effect of over 55% in size; note: potency is the fitted concentration of half-maximal effect)
Summary of the method: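 ATP content via CellTiter-Glo luminescence served as the viability measure. Cells: ARE-bla HepG2, 2,000 per well. Exposure: 16 hrs, 37C/5% CO2.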

[12] = test system: thyroid hormone receptor (rat, GH3 cells); assay: qHTS assay to identify small molecule agonists of the thyroid receptor (TR) signaling pathway (AID 743066; calls by dose curve; note: % is set by controls: 0 for no effect and ±100 for the full control effect)
[13] = biological target: Estrogen receptor (Homo sapiens) (UniProt P03372); assay: qHTS assay to identify small molecule antagonists of the estrogen receptor alpha (ER-alpha) signaling pathway (AID 743069; active = well fitted curve in the direction sought with a large enough effect in the signal ratio in the repeat runs, not every such curve was filed as active; inconclusive = weak or mixed curves, or effect the other way; inactive = no such curve, though single readings can be large or run the other way; the % refers to the signal ratio; note: potency is the fitted concentration of half-maximal effect)
Chain of Estrogen receptor (Homo sapiens) (P03372 whole entry, looked up): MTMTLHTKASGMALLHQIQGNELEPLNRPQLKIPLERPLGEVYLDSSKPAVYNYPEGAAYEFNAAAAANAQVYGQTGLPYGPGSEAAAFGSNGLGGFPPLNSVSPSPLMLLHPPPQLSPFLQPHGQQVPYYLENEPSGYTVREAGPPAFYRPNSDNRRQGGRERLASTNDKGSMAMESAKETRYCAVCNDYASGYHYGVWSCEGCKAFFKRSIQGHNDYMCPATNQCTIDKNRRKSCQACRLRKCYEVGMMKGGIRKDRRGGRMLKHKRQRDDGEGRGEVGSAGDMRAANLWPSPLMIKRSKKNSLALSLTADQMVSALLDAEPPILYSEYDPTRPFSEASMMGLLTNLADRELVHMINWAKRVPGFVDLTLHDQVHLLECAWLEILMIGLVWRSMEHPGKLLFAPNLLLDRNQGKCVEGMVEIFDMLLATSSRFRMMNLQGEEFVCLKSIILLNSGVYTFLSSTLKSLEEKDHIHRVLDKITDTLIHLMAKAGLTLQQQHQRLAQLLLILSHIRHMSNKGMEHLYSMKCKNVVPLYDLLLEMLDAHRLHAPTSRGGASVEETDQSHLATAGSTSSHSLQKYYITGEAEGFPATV
Summary of the method: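 A 17beta-estradiol challenge was applied right after compound transfer to ER-alpha-UAS-bla HEK293 cells previously kept in charcoal-stripped serum. Plates stood 18 hr at 37C and 5% CO2; fluorescence was read following 2 hr FRET substrate loading at room temperature.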

[14] = biological target: Estrogen receptor (Homo sapiens) (UniProt P03372); assay: qHTS assay to identify small molecule agonists of the estrogen receptor alpha (ER-alpha) signaling pathway (AID 743075; calls by dose curve;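 note: HEK293 GripTite cells with ER-alpha and UAS-driven beta-lactamase reporter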; note: potency is the fitted concentration of half-maximal effect; for activation: % is set by controls: 0 for no effect and ±100 for the full control effect); settings: HEK293 ER-alpha-UAS-bla, beta-lactamase FRET ratio, 18 h; activation: at 70.1 µM (top of the series)
[15] = biological target: Estrogen receptor (Homo sapiens) (UniProt P03372); assay: qHTS assay to identify small molecule agonists of the estrogen receptor alpha (ER-alpha) signaling pathway using the BG1 cell line (AID 743079); settings: BG1Luc4E2 cells, ERE-luciferase agonist, 22 h; note: nearly all actives have a fitted effect of over 20% in size; note: potency is the fitted concentration of half-maximal effect
[16] = biological target: Peroxisome proliferator-activated receptor gamma (Homo sapiens) (UniProt P37231); assay: qHTS assay to identify small molecule agonists of the peroxisome proliferator-activated receptor gamma (PPARg) signaling pathway (AID 743094; active = well fitted activation curve with a large enough effect in the signal ratio in the repeat runs, not every such curve was filed as active; inconclusive = weak or mixed curves, or effect the other way; inactive = no such curve, though single readings can be large or run the other way; the % refers to the signal ratio; note: potency is the fitted concentration of half-maximal effect)
Chain of Peroxisome proliferator-activated receptor gamma (Homo sapiens) (P37231 whole entry, looked up): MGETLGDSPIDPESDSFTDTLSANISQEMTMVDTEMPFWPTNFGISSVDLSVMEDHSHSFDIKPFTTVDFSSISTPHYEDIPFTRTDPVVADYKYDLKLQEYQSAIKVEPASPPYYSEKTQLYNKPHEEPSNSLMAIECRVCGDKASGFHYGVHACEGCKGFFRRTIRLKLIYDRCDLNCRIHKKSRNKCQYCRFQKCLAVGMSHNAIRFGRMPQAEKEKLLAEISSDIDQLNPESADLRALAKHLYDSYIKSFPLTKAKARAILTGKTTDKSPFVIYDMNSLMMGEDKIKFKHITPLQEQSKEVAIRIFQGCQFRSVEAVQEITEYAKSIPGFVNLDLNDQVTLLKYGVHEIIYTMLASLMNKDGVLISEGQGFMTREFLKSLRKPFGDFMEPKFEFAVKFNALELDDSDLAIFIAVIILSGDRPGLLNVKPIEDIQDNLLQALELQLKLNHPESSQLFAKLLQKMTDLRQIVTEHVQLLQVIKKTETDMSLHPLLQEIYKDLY
Summary of the method: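 Agonism was assessed in a beta-lactamase reporter system, HEK293H cells with a stably integrated UAS-bla construct under PPARg control; the 17 h treatment at 37C preceded a 1 h room-temperature FRET substrate read.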

[17] = biological target: Peroxisome proliferator-activated receptor gamma (Homo sapiens) (UniProt P37231); assay: qHTS assay to identify small molecule antagonists of the peroxisome proliferator-activated receptor gamma (PPARg) signaling pathway (AID 743191; calls by dose curve; note: % is set by controls: 0 for no effect and ±100 for the full control effect; nearly all actives have a fitted effect of over 30% in size)
Summary of the method: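 GeneBLAzer PPARg UAS-bla HEK293H cells carrying a UAS-driven beta-lactamase reporter were plated at 3000 cells/well, preincubated 5 h at 37C, then given compound for 17 h at 37C; LiveBLAzer B/G FRET substrate was read after 1 h at room temperature.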

[18] = qHTS assay for small molecule agonists of the antioxidant response element (ARE) signaling pathway (AID 743202; active = well fitted activation curve with a large enough effect in the signal ratio in the repeat runs, not every such curve was filed as active; inconclusive = weak or mixed curves, or effect the other way; inactive = no such curve, though single readings can be large or run the other way; the % refers to the signal ratio; note: potency is the fitted concentration of half-maximal effect)
Summary of the method: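 Following a 16 h, 37 C exposure of reporter HepG2 cells (ARE-driven beta-lactamase, 2,000 cells/well) to compounds, FRET substrate was applied for 2 h at room temperature and fluorescence intensity recorded.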

[19] = qHTS assay for small molecule activators of the heat shock response signaling pathway (AID 743210; active = well fitted activation curve with a large enough effect in the signal ratio in the repeat runs, with a control signal flat, not every such curve was filed as active; inconclusive = weak or mixed curves; the % refers to the signal ratio; note: % is set by controls: 0 for no effect and ±100 for the full control effect)
Summary of the method: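 Heat shock element–beta-lactamase HeLa reporter cells; qHTS with compounds for 5 h at 37 C; detection by FRET substrate fluorescence after 2.5 h at RT.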

Oc1c(Cl)cc(Cl)c2cccnc12
active: Potency [1] 9.44 µM | Potency [2] 6.68 µM | Potency [3] 21.1 µM | Potency (Aromatase (Homo sapiens)) 11.9 µM | Potency [6] 4.73 µM
inactive: Potency [4] | Potency [5] | Potency [7] | Potency [8]

CCCN(CCC)c1c([N+](=O)[O-])cc(C(F)(F)F)c(N)c1[N+](=O)[O-]
active: Potency [1] 13.6 µM | Potency [2] 13.6 µM | Potency (Aromatase (Homo sapiens)) 15.3 µM | Potency [5] 54.3 µM | Potency [8] 34.6 µM

CC1=C(C(=O)OC(C)C)C(c2cccc([N+](=O)[O-])c2)C(C(=O)OC2CN(C(c3ccccc3)c3ccccc3)C2)=C(N)N1 (configuration not stated)
active: Potency [1] 2.98 µM | Potency [2] 2.98 µM | Potency [9] 23.9 µM | Potency (Aromatase (Homo sapiens)) 29.8 µM | Potency [10] 23.7 µM | Potency [8] 10.6 µM

CCCCCCCCCCCC(=O)NCCCN(C)C
active: Potency [1] 17.2 µM | Potency [2] 17.2 µM | Potency [9] 49 µM | Potency [4] 61.1 µM | Potency (Aromatase (Homo sapiens)) 43.3 µM | Potency [5] 54.5 µM | Potency [11] 43.3 µM | Potency [8] 49 µM
inactive: Potency [6]

NNC(=O)c1cccc(C(=O)NN)c1
inactive: Potency [1] | Potency [12] | Potency [13] | Potency [9] | Potency [14] | activation ([15]; at 70.3 µM (top of the series)) 4.33% | Potency [3] | Potency [4] | Potency (Aromatase (Homo sapiens)) | Potency [5] | Potency [7] | Potency [16] | Potency [17] | Potency [10] | Potency [18] | Potency [11] | Potency [8] | Potency [19]
active: Potency [6] 27.3 µM

COc1cccc2c1C(=O)c1c(O)c3c(c(O)c1C2=O)C[C@@](O)(C(=O)CO)C[C@@H]3O[C@H]1C[C@H](N)[C@H](O[C@@H]2CCCCO2)[C@H](C)O1
active: Potency [1] 1.68 µM | Potency [2] 0.841 µM | Potency [14] 4.25 µM [activator] | Potency [4] 9.44 µM | Potency [5] 13.3 µM | Potency [7] 6.68 µM
inactive: Potency [9] | Potency (Aromatase (Homo sapiens)) | Potency [19]

N#CSc1ccc(N)c([N+](=O)[O-])c1
active: Potency [1] 54.8 µM | Potency [13] 27.7 µM [inconclusive] | Potency [4] 54.8 µM | Potency (Aromatase (Homo sapiens)) 27.5 µM | Potency [5] 38.8 µM
inactive: Potency [12] | Potency [9] | Potency [14] | activation ([15]; at 95 µM (top of the series)) -0.741% | Potency [11] | Potency [8]

CN(C)C(=O)C1(N2CCCCC2)CCN(CC[C@@]2(c3ccc(Cl)c(Cl)c3)CN(C(=O)c3ccccc3)CCO2)CC1
inactive: Potency [6]
active: Potency [1] 5.09 µM | Potency [2] 4.54 µM | Potency [9] 51.3 µM | Potency [4] 64.1 µM | Potency (Aromatase (Homo sapiens)) 40.4 µM | Potency [5] 50.9 µM | Potency [7] 20.3 µM | Potency [10] 16.2 µM | Potency [8] 51.3 µM

CNCc1cc(F)ccc1Oc1ccc(Cl)c(Cl)c1
inactive: Potency [9] | Potency [14] | Potency [4] | Potency [5] | Potency [6] | Potency [16] | Potency [17] | Potency [10] | Potency [8] | Potency [19]
active: Potency [1] 30.6 µM | Potency [2] 30.6 µM | Potency [11] 61.1 µM

CCCCCCCCCCCCCCCC(=O)OC[C@H](O)[C@H]1OC(=O)C(O)=C1O
active: Potency [8] 49 µM
inactive: Potency [1] | Potency [12] | Potency [13] | Potency [9] | Potency [14] | activation ([15]; at 70.3 µM (top of the series)) 0.436% and 6.85% | Potency [3] | Potency [4] | Potency (Aromatase (Homo sapiens)) | Potency [5] | Potency [6] | Potency [7] | Potency [17] | Potency [11]

O=C(c1ccc(O)cc1O)c1ccc(O)cc1O
active: Potency [14] 11 µM [inconclusive] and 9.77 µM [inconclusive] | Potency [15] 4.33 µM and 15.4 µM | Potency [6] 21.7 µM
inactive: Potency [1] | Potency [12] | Potency [13] | Potency [9] | Potency [4] | Potency (Aromatase (Homo sapiens)) | Potency [5] | Potency [16] | Potency [10] | Potency [11] | Potency [8]

Clc1ccc2nsnc2c1NC1=NCCN1
inactive: Potency [1] | Potency [12] | Potency [13] | Potency [9] | Potency [14] | activation ([15]; at 70.3 µM (top of the series)) 1.06% | Potency [3] | Potency [4] | Potency (Aromatase (Homo sapiens)) | Potency [5] | Potency [6] | Potency [7] | Potency [16] | Potency [17] | Potency [10] | Potency [11] | Potency [8] | Potency [19]

CCc1cc(SCc2sc(-c3ccc(C(F)(F)F)cc3)nc2CN2CCN(c3ccc(OC)cc3)CC2)ccc1OCC(=O)O
inactive: Potency [4]
active: Potency [1] 24.3 µM | Potency [2] 12.2 µM | Potency (Aromatase (Homo sapiens)) 54.5 µM | Potency [8] 24.5 µM

CC(C)(C)NC(=O)[C@@H]1C[C@@H]2CCCC[C@@H]2CN1C[C@@H](O)[C@H](Cc1ccccc1)NC(=O)[C@H](CC(N)=O)NC(=O)c1ccc2ccccc2n1
active: Potency [1] 13.3 µM and 24.7 µM | Potency [2] 21.1 µM and 31 µM | Potency [4] 23.7 µM and 49.2 µM | Potency (Aromatase (Homo sapiens)) 29.8 µM and 31 µM | Potency [5] 11.9 µM and 13.9 µM | Potency [7] 26.6 µM and 22 µM | Potency [10] 49.6 µM
inactive: Potency [14] | Potency [6]

[O-][n+]1ccccc1SSc1cccc[n+]1[O-]
inactive: Potency [14] | Potency [4] | Potency [6] | Potency [10]
active: Potency [1] 0.266 µM | Potency [2] 0.211 µM | Potency (Aromatase (Homo sapiens)) 0.15 µM | Potency [5] 0.188 µM | Potency [16] 0.674 µM | Potency [18] 3.66 µM
